Assay outcomes deposited in PubChem by several laboratories.
In the library only some 4.2% were active in any assay of this set; here they are far more common.
GDH-TPI counter-1 – inhibits GDH-TPI coupling enzymes, artifact for Mtb FBA screen; GDH-TPI coupled enzyme counterscreen, NADH absorbance; inhibition, % at 4.8 µM; actives 1.2% (n = 360,000); AID 588335;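 also: 0% = DMSO wells and 100% = wells lacking the enzyme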
Mtb betalactam – beta-lactam sensitization of Mtb H37Rv; M. tuberculosis H37Rv growth with meropenem, percent inhibition; inhibition, % at 25 µM; actives 0.27% (n = 330,000); call rule not given here;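 also: growth measured after seven days incubation then overnight dye step; 0% = bacteria only wells and 100% = bacteria with antibiotic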
FBA Mtb inh – Mtb fructose-bisphosphate aldolase inhibition. P9WQA3. purified M. tuberculosis FBA, fluorescence read-out. inhibition, % at 1 µM. actives 2.3% (n = 360,000). AID 588726; in the data active = inhibition above about 27%;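 also: 0% = vehicle and 100% = reference inhibitor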
Target sequence (P9WQA3 whole entry, looked up): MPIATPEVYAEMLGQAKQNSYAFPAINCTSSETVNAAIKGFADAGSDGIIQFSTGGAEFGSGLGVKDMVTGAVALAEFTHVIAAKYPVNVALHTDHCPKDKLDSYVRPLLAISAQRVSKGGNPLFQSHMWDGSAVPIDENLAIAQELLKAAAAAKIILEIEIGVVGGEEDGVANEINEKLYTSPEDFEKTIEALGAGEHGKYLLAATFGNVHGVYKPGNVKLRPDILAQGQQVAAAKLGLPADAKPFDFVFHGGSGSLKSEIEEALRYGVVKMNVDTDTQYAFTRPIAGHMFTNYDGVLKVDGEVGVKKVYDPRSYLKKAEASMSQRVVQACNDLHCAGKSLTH
RecA splice inh – blocks M. tuberculosis RecA intein splicing; P9WHJ3; inhibition, % (concentration not given with the values); AID 2221; cell-free RecA intein splicing, fluorescence; actives 0.75% (n = 290,000); in the data active = inhibition above about 30%;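 also: 0% = vehicle wells and 100% = reference inhibitor control wells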
CCHF vOTU inh – CCHFV vOTU protease inhibition; Pep-AMC fluorescence; inhibition, % at 11.5 µM; actives 0.55% (n = 370,000); AID 651958; also: 0% = vehicle wells with enzyme and 100% = no enzyme wells
Mtb FBA confirm – confirmation of M. tuberculosis fructose-bisphosphate aldolase inhibitors. shares compounds with FBA Mtb inh. purified M. tuberculosis FBA, fluorescence read-out. inhibition, % at 1 µM. actives 78% (n = 5,600); in the data active = inhibition above about 27%;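 also: 0% = vehicle wells and 100% = reference inhibitor wells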
GDH-TPI counter-2 – inhibits GDH-TPI coupling enzymes, flagging Mtb FBA hits. actives 81% (n = 5,600). inhibition, % at 1 µM. GDH-TPI coupled enzyme counterscreen, fluorescence. shares compounds with FBA Mtb inh. AID 652141; in the data active = inhibition above about 10%
GDH-TPI DR – counter-screen for M. tuberculosis FBA inhibitors: GDH-TPI dose response | AID 652145 | IC50, µM | actives 79% (n = 170) | GDH-TPI coupled enzyme assay, fluorescence, artifact counterscreen | shares compounds with FBA Mtb inh; call rule not given here
Active calls of the source: *. Rule as the data show it, unless noted: active = inhibition above about 30%; inactive = the rest.

Screening O=C(N/N=C/c1ccc(O)c(Br)c1)c1cc2c(ccc3ccccc32)o1 returned GDH-TPI counter-1 26.8, Mtb betalactam 1.1, FBA Mtb inh -0.3, RecA splice inh -3.8 and CCHF vOTU inh -0.6.
`O=C(OCc1cn(Cc2ccccc2Cl)nn1)N1CCOCC1` gave CCHF vOTU inh 3.2.
For CCC(C)NC(=O)c1ccc2c(c1)N(Cc1ccccc1)C(=O)CS2 (stereo unspecified) the results were GDH-TPI counter-1 4.4, Mtb betalactam 2.9, FBA Mtb inh 96.6*, RecA splice inh -0.8, CCHF vOTU inh 0.8, Mtb FBA confirm 68.3* and GDH-TPI counter-2 78.1*.
`COCCCNc1ccn2nc(-c3cccc(Cl)c3)cc2n1` gave GDH-TPI counter-1 0.4, FBA Mtb inh 34.5*, CCHF vOTU inh -7.0, Mtb FBA confirm 8.8 and GDH-TPI counter-2 -2.0.
For COc1ccc(-c2ccc(C#N)c(SCC(=O)NC3CC3)n2)cc1OC the results were GDH-TPI counter-1 25.0, Mtb betalactam -2.5, FBA Mtb inh 99.2*, RecA splice inh -4.8, CCHF vOTU inh -97.1, Mtb FBA confirm 107.9* and GDH-TPI counter-2 110.6*.
`Cc1ccc(NC(=O)C2=CC=CN3CCS(=O)(=O)N=C23)cc1` gave GDH-TPI counter-1 8.1, Mtb betalactam -1.7, FBA Mtb inh 1.7 and CCHF vOTU inh 12.3.
For Cc1ccccc1S(=O)(=O)c1cc2ccccc2nc1N the results were GDH-TPI counter-1 9.5, Mtb betalactam -0.4, FBA Mtb inh 46.2*, RecA splice inh -9.5, CCHF vOTU inh -60.3, Mtb FBA confirm active and GDH-TPI counter-2 active.
O=c1oc(Nc2cccc(F)c2)nc2ccccc12 was read as GDH-TPI counter-1 -1.9, Mtb betalactam 6.0, FBA Mtb inh 35.9*, RecA splice inh 0.6, CCHF vOTU inh 15.0, Mtb FBA confirm 96.2* and GDH-TPI counter-2 79.2*.
CCC(=O)N1CCN(CCN=CC2=C(O)CC(c3ccc(OC)cc3)CC2=O)CC1 (stereo unspecified) was read as GDH-TPI counter-1 6.1, Mtb betalactam 8.2, FBA Mtb inh 58.9*, RecA splice inh -1.0, CCHF vOTU inh 1.0, Mtb FBA confirm 88.0* and GDH-TPI counter-2 82.1*.
CC1=CC=CC2=NC(=O)CC(C)(C(=O)O)N12 (stereo unspecified) was read as GDH-TPI counter-1 0.6, Mtb betalactam -5.7, FBA Mtb inh 102.7*, RecA splice inh 0.2, CCHF vOTU inh -99.3, Mtb FBA confirm 21.4 and GDH-TPI counter-2 13.6*.
Screening CCCC(=O)Nc1cc(-c2nc3ncccc3o2)ccc1C returned GDH-TPI counter-1 11.5, Mtb betalactam -2.7, FBA Mtb inh 60.4*, RecA splice inh -2.5, CCHF vOTU inh 5.2, Mtb FBA confirm 98.6* and GDH-TPI counter-2 64.9*.
Cc1ccc(S(=O)(=O)NCC(=O)N2CCN(c3ccccn3)CC2)cc1C was read as CCHF vOTU inh -8.9.
Screening O=C(NCc1ccco1)c1cc(-c2cccs2)nc2ccccc12 returned GDH-TPI counter-1 17.3, Mtb betalactam 1.8, FBA Mtb inh 79.2*, RecA splice inh 0.7, CCHF vOTU inh -96.1, Mtb FBA confirm 9.3 and GDH-TPI counter-2 -4.5.
Screening CCCCS(=O)(=O)Nc1ccc2ncn(C)c(=O)c2c1 returned GDH-TPI counter-1 0.7, Mtb betalactam -1.9, FBA Mtb inh 35.3*, RecA splice inh 7.1, CCHF vOTU inh -18.3, Mtb FBA confirm -2.8 and GDH-TPI counter-2 -4.6.
Cc1ccc(S(=O)(=O)NNc2c3ccccc3nc3ccc(Cl)cc23)cc1 was read as GDH-TPI counter-1 10.0, FBA Mtb inh 91.1*, CCHF vOTU inh -18.9, Mtb FBA confirm 41.7* and GDH-TPI counter-2 28.4*.
CC(=O)Nc1ccc(C(=O)Nc2ccc(S(=O)(=O)Nc3nccc(C)n3)cc2)cc1 was read as GDH-TPI counter-1 3.1, Mtb betalactam 2.0, FBA Mtb inh -2.1, RecA splice inh 0.5 and CCHF vOTU inh 2.0.
Cc1ccc(Cn2c(=O)n(Cc3ccc(C(=O)NCC4COC4)cc3)c(=O)c3ccccc32)cc1 was read as CCHF vOTU inh 7.5.
For Cc1ccccc1NC(=O)N(C)[C@H]1C[C@H]2c3[nH]c4c(-c5ccccc5)cccc4c3CCN2C(=O)[C@H]1[C@H](C)O the results were CCHF vOTU inh -0.8.
For CN(C)CC1CCC/C(=C/c2ccc(Cl)cc2)C1=O (stereo unspecified) the results were GDH-TPI counter-1 6.0, FBA Mtb inh -1.0 and CCHF vOTU inh 7.5.
`OC1c2c(F)cccc2N=C2CCCCN21` (stereo unspecified) gave GDH-TPI counter-1 -1.0, FBA Mtb inh 37.6*, CCHF vOTU inh -68.8, Mtb FBA confirm 176.4* and GDH-TPI counter-2 161.8*.
`Cn1c(=O)oc2ccc(S(=O)(=O)Nc3ccc(Cl)cc3[N+](=O)[O-])cc21` gave CCHF vOTU inh 4.9.
`C[C@@H]1OCN(C)[C@H]2C[C@H]3c4[nH]c5cccc(-c6ccccc6)c5c4CCN3C[C@@H]12` gave CCHF vOTU inh -9.5.
For Cc1ccc2nc(-c3ccc(O)c(O)c3)cn2c1 the results were GDH-TPI counter-1 9.2, Mtb betalactam 1.0, FBA Mtb inh 1.2, RecA splice inh 1.2 and CCHF vOTU inh -15.3.
Screening Cn1c(=O)c2nc(-c3ccccc3)c(-c3ccccc3)nc2n(C)c1=O returned GDH-TPI counter-1 13.2, Mtb betalactam 1.3, FBA Mtb inh 44.2*, RecA splice inh -3.9, CCHF vOTU inh -4.9, Mtb FBA confirm 81.0* and GDH-TPI counter-2 77.8*.
Screening CN1C(=S)SC(N(O)C(=O)Nc2cccc3ccccc23)C1(C)C (stereo unspecified) returned GDH-TPI counter-1 -4.5, Mtb betalactam -2.4, FBA Mtb inh 44.3*, RecA splice inh 3.2, CCHF vOTU inh -12.6, Mtb FBA confirm 34.8* and GDH-TPI counter-2 24.5*.
O=c1[nH]c2ccccc2nc1-c1cccs1 was read as GDH-TPI counter-1 14.7, Mtb betalactam -5.2, FBA Mtb inh 103.9*, RecA splice inh -138.5, CCHF vOTU inh -159.3, Mtb FBA confirm 142.6* and GDH-TPI counter-2 106.6*.
Screening COc1ccc(C2CC(c3ccccc3)=NN2C(=O)COC(=O)c2cccc(O)c2)cc1 (stereo unspecified) returned GDH-TPI counter-1 2.5, Mtb betalactam 2.5, FBA Mtb inh -2.7 and CCHF vOTU inh 13.3.
